Inconclusive results are not listed. Calls of active or inactive are those of the source. Calls come from the whole dose curve; as a rule, active = well fitted curve in the direction sought with a large enough effect; inconclusive = small, poorly fitted or top-dose-only effect, or another doubt; inactive = no such curve, though single readings can be large; an effect the other way counts as inactive or inconclusive.
What was measured:
[1] = molecular target: Phospholipid hydroperoxide glutathione peroxidase GPX4 (Homo sapiens) (UniProt P36969); assay: Primary qHTS Assay for Inhibitors of Recombinant Selenoprotein Glutathione Peroxidase 4 (GPX4) (AID 1845192); note: nearly all actives have a fitted effect of over 65% in size; note: potency is the fitted concentration of half-maximal effect; for activity change, negative = inhibition: series mostly up to about 50 µM; % is set by controls: 0 for no effect and ±100 for the full control effect
Sequence of Phospholipid hydroperoxide glutathione peroxidase GPX4 (Homo sapiens) (P36969 whole entry, looked up): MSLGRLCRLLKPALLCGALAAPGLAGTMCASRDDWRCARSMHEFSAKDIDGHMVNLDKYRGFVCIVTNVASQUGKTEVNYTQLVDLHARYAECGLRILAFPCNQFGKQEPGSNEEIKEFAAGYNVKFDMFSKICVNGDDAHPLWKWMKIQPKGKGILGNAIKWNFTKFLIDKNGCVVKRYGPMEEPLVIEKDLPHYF
How it was run: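 Steps: GPX4 plus compound, 30 min RT; add GR/GSH/NADPH master mix; start with cumene hydroperoxide; read 340/450 nm fluorescence at 0 and 15 min. Finals were 200 nM GPX4, 1 mM GSH, 0.5 mM CHP, 0.5 mM NADPH, 100 nM GR.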

[2] = molecular target: Luciferin 4-monooxygenase (Photinus pyralis) (UniProt P08659); assay: Primary firefly luciferase (FLuc) qHTS assay for identification of artifact compounds. (AID 1845220); note: nearly all actives have a fitted effect of over 60% in size; note: potency is the fitted concentration of half-maximal effect;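 for activity change, negative = inhibition: series mostly up to about 54 µM; plate controls were DMSO vehicle for no effect and no enzyme for full effect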
How it was run: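 Enzymatic FLuc inhibition assay: compounds pre-exposed to luciferin/ATP (10 uM each) for 15 min, then purified P. pyralis enzyme at 10 nM added. Read-out: luminescence at 5 min.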

[3] = Primary fluorescence-based thiol-reactive (MSTI) qHTS assay for identification of artifact compounds. (AID 1845221); note: nearly all actives have a fitted effect of over 65% in size; note: potency is the fitted concentration of half-maximal effect
How it was run: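 In PBS pH 7.4 with 2% DMSO, each compound met 4 uM MSTI for one hour at ambient temperature, shielded from light, before fluorescence detection.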

[4] = Primary redox qHTS assay for identification of artifact compounds. (AID 1845223);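 note: 0% = DMSO and 100% = reference compound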
How it was run: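 Redox-cycling detection via DTT (250 uM final) oxidation coupled to Amplex Red (25 uM)/HRP (250 mU/mL) in HBSS. 15 min preincubation plus 30 min after DTT, room temperature. Ex/Em 525/598 nm; 4-parameter Hill fit against DMSO and 10 uM DA3003.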

[5] = tested on: Nanoluciferase (engineered Oplophorus gracilirostris luciferase); assay: Primary Nanoluciferase (NLuc) qHTS assay for identification of artifact compounds. (AID 1845222);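 note: NLuc secreted into diluted conditioned medium of S16 cells; series mostly up to about 54 µM; 0% = DMSO and -100% = no enzyme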
How it was run: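 S16 cell supernatant NLuc, 1:55; cpds qHTS; 15 min RT dark; Nano-Glo substrate 1:100, 5 min; luminescence; Hill fit of % inhibition.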

NC(=O)Nc1cc(-c2cccc(F)c2)sc1C(=O)NC1CCCNC1 (stereo not drawn)
inactive: Potency [1] | Potency [2] | Potency [3] | Potency [4]

CCc1cnn2c(NCc3ccc[n+]([O-])c3)cc(N3CCCCC3CCO)nc12 (stereo not drawn)
inactive: Potency [1] | Potency [2] | Potency [5]

CC(C)(C#N)c1ccc(N2C(=O)OCc3cnc4ccc(-c5cnc6ccccc6c5)cc4c32)cc1
inactive: Potency [1] | Potency [2] | Potency [3] | Potency [4]

COc1ccc2nc(S(=O)(=O)Cc3ncc(C)c(OC)c3C)[nH]c2c1
inactive: Potency [1] | Potency [2] | Potency [3] | Potency [4]

Cc1cc(Cl)ccc1COc1ccnn1-c1cc(C(=O)O)ccn1
inactive: Potency [1] | Potency [2] | Potency [3] | Potency [4]

[N-]=[N+]=N[C@]1(CO)O[C@@H](n2ccc(=O)[nH]c2=O)[C@@H](O)[C@@H]1O
inactive: Potency [1] | Potency [2] | Potency [3] | Potency [4]

O=C(O)c1cn(C2CC2)c2cc(N3C[C@@H]4C[C@H]3CN4)c(F)cc2c1=O
inactive: Potency [2] | Potency [3] | Potency [4]
active: Potency [1] 10.1 µM

CCOC(=O)c1cc(C#N)c(N2CCC(C(=O)NS(=O)(=O)Cc3ccccc3)CC2)nc1C
inactive: Potency [1] | Potency [2] | Potency [3] | Potency [4]

C=C1C(OC2OCC(O)C(O)C2O)CC2C(C)(C)C(O)CCC2(C)C1CC/C(C)=C\CO (stereo not drawn)
inactive: Potency [1] | Potency [2] | Potency [5]

O=C(O[C@H]1[C@@H]2C[C@@H]3OC[C@](O)([C@@H]1Cl)[C@H]2C(O[C@@H]1O[C@H](CO)[C@@H](O)[C@H](O)[C@H]1O)O3)c1ccc(O)c(O)c1 (stereo partly drawn)
active: Potency [3] 1.46 µM
inactive: Potency [1] | Potency [2] | Potency [4]

CC(=O)OC/C=C(\C)C(CC1C(C)=C(OC(C)=O)C(=O)C2C(C)(C)C(O)CCC12C)OC(C)=O (stereo not drawn)
inactive: Potency [1] | Potency [2] | Potency [5]

CC(C)N(CCCCOCC(=O)NS(C)(=O)=O)c1cnc(-c2ccccc2)c(-c2ccccc2)n1
inactive: Potency [1] | Potency [2] | Potency [3] | Potency [4]

COc1cc(C(=O)OC[C@H]2O[C@@H](Oc3ccccc3/C=C/C(=O)O)[C@H](O)[C@@H](O)[C@@H]2O)cc(OC)c1OC
inactive: Potency [1] | Potency [2] | Potency [5]

O=C(Nc1c(-c2cccs2)nc2ccccn12)c1ccc(Cl)cc1
inactive: Potency [1] | Potency [2] | Potency [3] | Potency [4]

C=C1C(O)CC2C(C(=O)O)=COC(O[C@@H]3O[C@H](COC(=O)/C=C/c4ccc(O)cc4)[C@@H](O)[C@H](O)[C@H]3O)C12 (stereo partly drawn)
inactive: Potency [1] | Potency [2] | Potency [5]

CC1(C)CC(=O)C2=C(C1)NC(=S)NC2c1cccc(O)c1 (stereo not drawn)
inactive: Potency [1] | Potency [2] | Potency [3] | Potency [4]

COC(=O)C1=C2Nc3ccccc3C23CCN2CCCC(C(C)O)(C1)C23 (stereo not drawn)
inactive: Potency [1] | Potency [2] | Potency [5]

CC(C)c1cc(CNc2nc(Nc3cc(C4CC4)[nH]n3)cc(N3CCN(C)CC3)n2)on1
inactive: Potency [1] | Potency [2] | Potency [5]

C[C@H](NC(=O)CCc1nc2ccccc2c(=O)[nH]1)c1ccccc1
inactive: Potency [1] | Potency [2] | Potency [3] | Potency [4]

CCc1cccc(CC)c1NC(=O)c1nn(C)c2c1CCc1cnc(Nc3ccc(C(=O)NC4CCN(C)CC4)cc3OC(F)(F)F)nc1-2
inactive: Potency [1] | Potency [2] | Potency [3] | Potency [4]

COC(=O)CCSCc1ccc(-c2onc(C)c2NC(=O)OC(C)c2ccccc2Cl)cc1 (stereo not drawn)
inactive: Potency [1] | Potency [2] | Potency [3] | Potency [4]

Cc1ccc(S(=O)(=O)c2ccc([N+](=O)[O-])o2)cc1
inactive: Potency [1] | Potency [2] | Potency [4]
active: Potency [3] 10.6 µM

Cc1c(C(=O)Nc2ccc(N3CC(C)OC(C)C3)nc2)cccc1-c1ccc(OC(F)(F)F)cc1 (stereo not drawn)
inactive: Potency [1] | Potency [2] | Potency [3] | Potency [4]

CCC1=CC2CN(C1)Cc1c([nH]c3ccccc13)[C@@](C(=O)OC)(c1cc3c(cc1OC)N(C)[C@H]1[C@@](O)(C(=O)OC)[C@H](OC(C)=O)[C@]4(CC)C=CCN5CC[C@]31[C@@H]54)C2 (stereo partly drawn)
inactive: Potency [1] | Potency [2] | Potency [5]

Cc1c(NC(=O)c2cc(C(N)=O)nc3cc(F)ccc23)c(C(F)(F)F)nn1Cc1ccc(C#N)cc1
inactive: Potency [1] | Potency [2] | Potency [3] | Potency [4]

Cc1ccccc1C#Cc1ccc(CCC(=O)O)cc1
inactive: Potency [1] | Potency [3] | Potency [4]
active: Potency [2] 4.26 µM

O=C1NC(=O)C(c2cn(-c3ccccc3)nc2-c2ccc(F)cc2)N1 (stereo not drawn)
inactive: Potency [1] | Potency [2] | Potency [3] | Potency [4]

COc1cccc(-c2cc(NCc3ccc4c(c3)OCO4)nc(N)n2)c1
inactive: Potency [1] | Potency [2] | Potency [3] | Potency [4]

CC(=O)O[C@@H]1CC(C)=C2[C@H]1[C@H](C)CC[C@H]2/C=C(\C)C(=O)O
inactive: Potency [1] | Potency [2] | Potency [5]

CC(=O)CC1CCC(C(C)C(=O)OCC(O)CO)O1 (stereo not drawn)
inactive: Potency [1] | Potency [2] | Potency [5]

COc1ccc(/C=C/C(=O)O[C@@H]2[C@@H](O)[C@H](C)O[C@@H](O[C@H]3[C@@H]4C=CO[C@@H](O[C@H]5O[C@@H](CO)[C@H](O)[C@@H](O)[C@@H]5O)[C@@H]4[C@@]4(CO)O[C@@H]34)[C@@H]2OC(C)=O)cc1
inactive: Potency [1] | Potency [2] | Potency [5]

NC(=O)c1cccc2cn(-c3ccc(C4CCCNC4)cc3)nc12 (stereo not drawn)
active: Potency [1] 20.2 µM
inactive: Potency [2] | Potency [3] | Potency [4]

Cc1[nH]nc(C(F)(F)F)c1Cc1sc2c(c1C(=O)N1C[C@](C)(O)CO1)c(=O)n(C)c(=O)n2C(C)C
inactive: Potency [1] | Potency [2] | Potency [3] | Potency [4]

Cc1cccc(Oc2cnc(=O)[nH]c2)c1
inactive: Potency [1] | Potency [2] | Potency [3] | Potency [4]

Cc1cccc(C)c1OCc1cc(C(=O)N2CCC(c3ccncc3)CC2)no1
inactive: Potency [1] | Potency [2] | Potency [3] | Potency [4]

C/C=C/C(O)C1OC(=O)CC1Nc1ccc(C(=O)O)cc1 (stereo not drawn)
inactive: Potency [1] | Potency [2] | Potency [5]

O=C(NOCC(O)CO)c1ccc(F)c(F)c1Nc1ccc(I)cc1F (stereo not drawn)
inactive: Potency [1] | Potency [2] | Potency [3] | Potency [4]

COc1cc(Br)c(S(=O)(=O)Nc2ccc(C(F)(F)F)c(O[C@@H]3CCN(C)C3)c2)cc1OC
inactive: Potency [1] | Potency [2] | Potency [3] | Potency [4]

Cn1nnc(-c2ccc(-c3ccc(N4C[C@H](COP(=O)(O)O)OC4=O)cc3F)cn2)n1
active: Potency [1] 22.7 µM
inactive: Potency [2] | Potency [3] | Potency [4]

CC(O)CCC1C(CO[C@@H]2O[C@H](CO)[C@@H](O)[C@H](O)[C@H]2O)CC(O)CC1(C)C (stereo partly drawn)
inactive: Potency [1] | Potency [2] | Potency [5]

COc1ccc(CC2C(=O)NC(C)C(=O)N(C)C3Cc4ccc(cc4)Oc4cc(ccc4OC4OC(CO)C(O)C(O)C4O)CC(C(=O)NC(C)C(=O)NC(C)C(=O)N2C)N(C)C3=O)cc1 (stereo not drawn)
inactive: Potency [1] | activity change, negative = inhibition [2] -7.7% [at 11.6 µM] | activity, negative = inhibition [5] -5.37% [at 11.6 µM]

CC1(C)C=CN2C(=O)C3=CCCN3C(=O)[C@@H]2C[C@@]12Nc1ccccc1C2=O
inactive: Potency [1] | Potency [2] | Potency [5]

CN(CCc1ccc(Nc2ncc(-c3cccnc3)s2)cc1)Cc1ccccc1
inactive: Potency [1] | Potency [2] | Potency [5]

COc1ccc(-c2c(-c3cc(C(=O)O)ccn3)ncn2C)cc1
inactive: Potency [1] | Potency [2] | Potency [5]

CC(CO)C1CCC2(C)CC3C(CO)CC(O)C3C(C)(O)C/C=C/12 (stereo not drawn)
inactive: Potency [1] | Potency [2] | Potency [5]

c1cn2cc(-c3ccc4cn[nH]c4c3)nc(Nc3ccc(N4CCOCC4)cc3)c2n1
inactive: Potency [1] | Potency [5]
active: Potency [2] 0.0536 µM

CC/C=C\CC1C(=O)C=CC1(CCCCCCCC(=O)O)OC(C)=O (stereo not drawn)
inactive: Potency [1] | Potency [2] | Potency [5]

CO[C@H]1/C=C\O[C@@]2(C)Oc3c(C)c(O)c4c(O)c(c5c(nc6cc(C)ccn65)c4c3C2=O)NC(=O)/C(C)=C\C=C/[C@H](C)[C@H](O)[C@@H](C)[C@@H](O)[C@@H](C)[C@H](OC(C)=O)[C@@H]1C
inactive: Potency [1] | Potency [2] | Potency [5]

Cc1ccc(C(=O)N(CCCN)C(c2oc3cc(Cl)ccc3c(=O)c2Cc2ccccc2)C(C)C)cc1 (stereo not drawn)
inactive: Potency [1] | Potency [2] | Potency [5]

C=C1C(O)C[C@@H]2C(C(=O)O)=CO[C@@H](O[C@@H]3O[C@H](CO)[C@@H](O)[C@H](O)[C@H]3OC(=O)c3ccc(O)cc3)[C@H]12 (stereo partly drawn)
inactive: Potency [1] | Potency [2] | Potency [5] | Potency [4]

COc1cc(N)c(Cl)cc1C(=O)NC[C@@H]1CCN2CCC[C@@H]12
inactive: Potency [1] | Potency [2] | Potency [5]

COc1ccc(N2CCOCC2)c2sc(NC(=O)N3CCC(C)(O)CC3)nc12
inactive: Potency [1] | Potency [2] | Potency [5]

C=CC(=O)Nc1cc(Nc2ncc(Cl)c(-c3c[nH]c4ccccc34)n2)c(OC)cc1N(C)CCN(C)C
inactive: Potency [1] | Potency [2] | Potency [5]

CC(C)/C=C1\NC(=O)C(C(C)C)n2c1nc1c(c2=O)C=CC=CO1 (stereo not drawn)
inactive: Potency [1] | Potency [2] | Potency [5]

CC1(C)CCCC2(C)C(CO)C(CO)=CCC12 (stereo not drawn)
inactive: Potency [1] | Potency [2] | Potency [5] | Potency [4]

COc1c(/C=C/C(C)(C)O)ccc2c1C(=O)OCc1cc(C)cc(O)c1O2
inactive: Potency [1] | Potency [2] | Potency [5]

CCCCNc1ncc2c(-c3ccc(CN4CCN(C)CC4)cc3)cn(C3CCC(O)CC3)c2n1 (stereo not drawn)
inactive: Potency [1] | Potency [2] | Potency [5]

C[C@@H]1CC[C@]2(C(=O)O)CC[C@]3(C)C(=CCC4[C@@]5(C)C[C@@H](O)[C@H](O)[C@@](C)(CO)C5CC[C@]43C)C2[C@]1(C)O (stereo partly drawn)
inactive: Potency [1] | Potency [2] | Potency [5]

From PubChem BioAssay (NCATS)
